Results filed as inconclusive are left out. Calls of active or inactive are those of the source.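 Rule for the calls, unless noted: active = normalized viability below 100% at a tested concentration; inactive = the rest.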
Columns and labels:
[1] = growth inhibition of DIPG glioma cells, dose response, cell-based, SU-DIPG-XVII, MIPE5.0, CellTiter-Glo, qHTS (AID 1347060; cut-off not given, nearly all actives have AC50 up to about 26 µM;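 for AC50: cells exposed to compound for 48 hours before viability readout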); settings: SU-DIPG-XVII viability, CellTiter-Glo ATP luminescence
[2] = growth inhibition of DIPG glioma cells, dose response, cell-based, SU-DIPG-XIII, MIPE5.0, CellTiter-Glo, qHTS (AID 1347064; cut-off not given, nearly all actives have AC50 up to about 23 µM;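 for AC50: cells exposed to compound for 48 hours before the viability read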); settings: SU-DIPG-XIII viability, CellTiter-Glo ATP luminescence
[3] = viability loss in pontine glioma line – cell-based, SU-DIPG-XXV, MIPE5.0, CellTiter-Glo, qHTS, dose response (AID 1347065; cut-off not given, nearly all actives have AC50 up to about 26 µM;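 note: cells exposed to compound for 48 hours before ATP readout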); settings: CellTiter-Glo ATP luminescence
[4] = JHH-DIPG-1 glioma cell viability, MIPE5.0 library, CellTiter-Glo luminescence, qHTS (AID 1347067; cut-off not given, nearly all actives have AC50 up to about 26 µM;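 note: cells exposed to compound for 48 hours before readout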); settings: JHH-DIPG-1 glioma viability, CellTiter-Glo ATP luminescence
[5] = SU-DIPG-XXV glioma cell viability, MIPE5.0 library, qHTS (AID 1347068; cut-off not given, nearly all actives have IC50 up to about 30 µM;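 for IC50: cells exposed to compound for 48 hours before viability readout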)
[6] = sensitizers of A549 cells to miR-34 induction, primary screen, imaging, A549 dox-inducible miR-34, nuclei and caspase counts (AID 1347080;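 active = compounds whose cell count with miR-34 switched on is under 0.7 times the count with it off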); settings: A549 miR-34 inducible, Hoechst nuclei count, 48 h
[7] = survival rescue of mitochondrial mutant cells in low glucose, primary screen, MELAS cybrids, Rieske KO mouse fibroblasts, CellTiter-Glo (AID 1508586;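 active = mean z-score across replicates of 1.96 or higher in either the MELAS or the Rieske mutant cell line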;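 note: z relative to plate mean and SD of compound and empty wells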)
[8] = ovarian cancer cell viability with rucaparib, profiling panel, oncology-focused library, rucaparib conditional (AID 1508598); settings: patient-derived ovarian cancer cells, CellTiter-Glo viability, 144 h, stronger effect = lower value
[9] = stronger effect = lower value, cell number ratio, induced over uninduced
[10] = measured here: relative caspase fold change +Dox/-Dox
[11] = measured here: total cells with miR-34 induction, stronger effect = lower value
[12] = measured here: total cells without miR-34 induction
[13] = MELAS cybrid survival, CellTiter-Glo 48 h, stronger effect = higher value
[14] = Rieske KO mouse fibroblast survival, CellTiter-Glo 72 h
[15] = at 0.000305 µM, OCI-C5x cells, with rucaparib 10 µM, 100% = cells with rucaparib alone
[16] = at 0.000305 µM, OCI-C5x cells, without rucaparib
[17] = at 0.000305 µM, OCI-P5x cells, with rucaparib 20 µM, 100% = cells with rucaparib alone
[18] = at 0.000305 µM, OCI-P5x cells, without rucaparib
[19] = at 0.00122 µM, OCI-C5x cells, with rucaparib 10 µM, 100% = cells with rucaparib alone
[20] = at 0.00122 µM, OCI-C5x cells, without rucaparib
[21] = at 0.00122 µM, OCI-P5x cells, with rucaparib 20 µM, 100% = cells with rucaparib alone
[22] = at 0.00122 µM, OCI-P5x cells, without rucaparib
[23] = at 0.00488 µM, OCI-C5x cells, with rucaparib 10 µM, 100% = cells with rucaparib alone
[24] = at 0.00488 µM, OCI-C5x cells, without rucaparib
[25] = at 0.00488 µM, OCI-P5x cells, with rucaparib 20 µM, 100% = cells with rucaparib alone
[26] = at 0.00488 µM, OCI-P5x cells, without rucaparib
[27] = at 0.0195 µM, OCI-C5x cells, with rucaparib 10 µM, 100% = cells with rucaparib alone
[28] = at 0.0195 µM, OCI-C5x cells, without rucaparib
[29] = at 0.0195 µM, OCI-P5x cells, with rucaparib 20 µM, 100% = cells with rucaparib alone
[30] = at 0.0195 µM, OCI-P5x cells, without rucaparib
[31] = at 0.0781 µM, OCI-C5x cells, with rucaparib 10 µM, 100% = cells with rucaparib alone
[32] = at 0.0781 µM, OCI-C5x cells, without rucaparib
[33] = at 0.0781 µM, OCI-P5x cells, with rucaparib 20 µM, 100% = cells with rucaparib alone
[34] = at 0.0781 µM, OCI-P5x cells, without rucaparib
[35] = at 0.313 µM, OCI-C5x cells, with rucaparib 10 µM, 100% = cells with rucaparib alone
[36] = at 0.313 µM, OCI-C5x cells, without rucaparib
[37] = at 0.313 µM, OCI-P5x cells, with rucaparib 20 µM, 100% = cells with rucaparib alone
[38] = at 0.313 µM, OCI-P5x cells, without rucaparib
[39] = at 1.25 µM, OCI-C5x cells, with rucaparib 10 µM, 100% = cells with rucaparib alone
[40] = at 1.25 µM, OCI-C5x cells, without rucaparib
[41] = at 1.25 µM, OCI-P5x cells, with rucaparib 20 µM, 100% = cells with rucaparib alone
[42] = at 1.25 µM, OCI-P5x cells, without rucaparib
[43] = at 5 µM, OCI-C5x cells, with rucaparib 10 µM, 100% = cells with rucaparib alone
[44] = at 5 µM, OCI-C5x cells, without rucaparib
[45] = at 5 µM, OCI-P5x cells, with rucaparib 20 µM, 100% = cells with rucaparib alone
[46] = at 5 µM, OCI-P5x cells, without rucaparib

COc1cc(Nc2nc3ccccc3nc2NS(=O)(=O)c2ccc(NC(=O)c3ccc(C)c(OC)c3)cc2)cc(OC)c1
7550: cell count [6, 11]
1.03: fold change [6, 10]
0.479: z-score [7, 14]
8180: cell count [6, 12]
active: viability [8, 15] 98.9% | viability [8, 17] 91.1% | viability [8, 18] 95.8% | viability [8, 22] 98.9% | viability [8, 41] 90.5% | viability [8, 45] 92.1%
inactive: outcome [1] | outcome [2] | outcome [3] | outcome [4] | outcome [5] | fold change [6, 9] 0.923 | z-score [7, 13] -0.401 | viability [8, 16] 109% | viability [8, 19] 114% | viability [8, 20] 112% | viability [8, 21] 104% | viability [8, 23] 110% | viability [8, 24] 112% | viability [8, 25] 103% | viability [8, 26] 101% | viability [8, 27] 106% | viability [8, 28] 109% | viability [8, 29] 101% | viability [8, 30] 107% | viability [8, 31] 118% | viability [8, 32] 114% | viability [8, 33] 109% | viability [8, 34] 108% | viability [8, 35] 108% | viability [8, 36] 116% | viability [8, 37] 107% | viability [8, 38] 104% | viability [8, 39] 106% | viability [8, 40] 120% | viability [8, 42] 108% | viability [8, 43] 111% | viability [8, 44] 121% | viability [8, 46] 111%

CCN1CCN(Cc2ccc(Nc3ncc(F)c(-c4cc(F)c5nc(C)n(C(C)C)c5c4)n3)nc2)CC1
active: AC50 [1] 5.9 µM | AC50 [2] 7.42 µM | AC50 [3] 6.61 µM | AC50 [4] 8.33 µM | IC50 [5] 23.5 µM | z-score [7, 13] 5.9
-5.11: z-score [7, 14]
0.558: fold change [6, 10]
2650: cell count [6, 11]
inactive: fold change [6, 9] 0.908
2920: cell count [6, 12]

C=CC(=O)Nc1cc(Nc2nccc(-c3cn(C)c4ccccc34)n2)c(OC)cc1N(C)CCN(C)C
0.432: fold change [6, 10]
1.23: z-score [7, 14]
active: AC50 [1] 2.95 µM | AC50 [2] 7.42 µM | AC50 [3] 3.72 µM | AC50 [4] 2.63 µM | IC50 [5] 9.34 µM | viability [8, 17] 95.5% | viability [8, 18] 94.3% | viability [8, 41] 91.6% | viability [8, 42] 91.7% | viability [8, 43] 2.67% | viability [8, 44] 3.48% | viability [8, 45] 8.99% | viability [8, 46] 78.5%
inactive: fold change [6, 9] 0.975 | z-score [7, 13] -0.292 | viability [8, 15] 110% | viability [8, 16] 114% | viability [8, 19] 106% | viability [8, 20] 108% | viability [8, 21] 103% | viability [8, 22] 103% | viability [8, 23] 120% | viability [8, 24] 120% | viability [8, 25] 103% | viability [8, 26] 106% | viability [8, 27] 127% | viability [8, 28] 118% | viability [8, 29] 108% | viability [8, 30] 106% | viability [8, 31] 133% | viability [8, 32] 132% | viability [8, 33] 105% | viability [8, 34] 107% | viability [8, 35] 158% | viability [8, 36] 170% | viability [8, 37] 108% | viability [8, 38] 108% | viability [8, 39] 147% | viability [8, 40] 173%
2760: cell count [6, 11]
2830: cell count [6, 12]

Source: PubChem BioAssay
